# Measured values: article PMC5540273 (PLoS ONE, 2017)
# Test system: CAMK1G
# Conditions: concentration: 1 μM, replicates: in singlicate; n = 1
# 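Note: KINOMEscan kinase panel screen.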
row,SMILES,%Inh
1,Cc1cccc(-c2cc(-c3c[nH]nc3-c3ccccn3)ccn2)c1 [GW679395],0%
2,COc1ccc(-c2coc3ccc(-c4nnc(SCc5cccc(C#N)c5)o4)cc23)cc1,8%
3,COc1ccc(CNC(=O)NC2CCN(c3ccnc(Nc4ccc(F)cc4)n3)C2)cc1 (centres unmarked) [GSK1379706],8%
4,COc1cc2ncn(-c3cc(OCc4ccncc4Br)c(C(N)=O)s3)c2cc1OC [GW854278],7%
5,Cc1nnc(-c2ccc(C)c(-c3ccc(C(=O)O)cc3)c2)o1 [GW608005],0%
6,COc1cc2ncn(-c3cc(OCCCc4ccccc4)c(C(N)=O)s3)c2cc1OC [GSK205189],24%
7,Cc1cc(Nc2nc(-c3cccc(C)n3)nc3ccccc23)ccn1 [GW872411],0%
8,Cc1ccc(-c2ccc3c(ccc4sc5c(c43)NC[C@@H](C)N=C5N(C)C)n2)cn1,0%
9,CCc1ccc(-c2ccc3c(c2)-c2nn(C)cc2S(=O)(=O)N3C)cc1,16%
10,Nc1n[nH]c2ncc(-c3ccccc3)cc12 [SB-517081],17%
11,Nc1ncnc2c1ncn2-c1cccc2ccccc12 [SKF-97184],8%
12,O=C(NCCNc1ccnc(Nc2ccc(F)cc2)n1)Nc1ccc2c(c1)OCO2 [GSK1379882],0%
13,O=C(Nc1n[nH]c2nc(-c3ccccc3)c(Br)cc12)C1CC1 [SB-708998],0%
14,Cl.NS(=O)(=O)c1cccc(Nc2cc(-c3ccc(F)cc3)n[nH]2)c1 [GW824645],0%
